Assay outcomes from PubChem BioAssay.
Shown are actives, neighbours in structure and some others; about 1.8% of the full set was active somewhere.
HTR2A ag: agonists of mouse serotonin 5-HT2A receptor (HTR2A); activation, % at 7.6 µM; P35363; CHO-K1 mHTR2A beta-arrestin complementation, luminescence; percent of 30 µM serotonin response; 0.66% of 360,000 active;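 active = activation above a run cutoff, the mean activation of all tested compounds plus 3 SD, cut at about 14% in these data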;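 also: 0% = plate median of compound wells and 100% = 30 µM serotonin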
TLR4-MyD88 BLA: inhibitors of human TLR4-MyD88 binding. O00206+Q99836. HeLa CL3-4 TLR4/MyD88 BLA complementation, FRET ratio. inhibition, % at 8.4 µM. 0.18% of 200,000 active. AID 861; in the data active = inhibition above about 25%;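 also: 0% = vehicle and 100% = reference inhibitor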
Rtt109 HAT inh: C. albicans Rtt109 histone acetyltransferase inhibition; Q5AAJ8; inhibition, % at 34.9 µM; purified Rtt109/Vps75, ThioGlo CoA-SH fluorescence, 4 h; 0.16% of 330,000 active;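 active = inhibition of at least 50% in every replicate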
LANA-H2A inh: blocks KSHV LANA binding to histone H2A/H2B. Q9QR71. cell-free LANA-H2A/H2B peptide, fluorescence polarization. inhibition, % (test concentration not listed). 0.6% of 320,000 active; in the data active = inhibition mostly above about 10%, no sharp cut-off; inactive = mostly below about 6.7%
NOD2 RIPK2 PPI: NOD2-RIPK2 protein interaction inhibition. O43353. CHO BLA complementation NOD2-RIPK2, CCF4 ratio. inhibition, % at 4.98 µM. 0.38% of 360,000 active; in the data active = inhibition above about 21%;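 also: 0% = vehicle only and 100% = reference blocker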
TLR9-MyD88 inh: TLR9-MyD88 interaction inhibition | Q9NR96+Q99836 | CHO BLA complementation TLR9-MyD88, CCF4 FRET ratio | inhibition, % at 4.98 µM | 0.21% of 340,000 active | AID 504734;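 active = inhibition above the mean over all tested compounds plus 3 SD, cut at about 21% in these data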;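 also: 0% = DMSO only wells and 100% = clavulanate BLA inhibitor control wells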
NOD2-RIPK2 conf: NOD2-RIPK2 interaction inhibition confirmed. shares compounds with NOD2 RIPK2 PPI. CHO cells, NOD2-RIPK2 BLA complementation, CCF4 FRET. inhibition, % at 4.98 µM. 70% of 1,200 active;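 active = mean inhibition across replicates above a set limit taken from the earlier primary screen, cut at about 21% in these data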;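 also: 0% = DMSO-only wells and the high end = clavulanate BLA-blocked wells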
BLA counter: counter-screen for NOD2-RIPK2 interaction inhibitors: BLA reporter; inhibition, % at 4.98 µM; AID 624371; shares compounds with NOD2 RIPK2 PPI; CHO BLA reporter, CCF4 FRET ratio, counterscreen; 57% of 1,200 active;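 active = mean inhibition above the low-control mean inhibition plus three low-control SD, cut at about 11% in these data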;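 also: 0% = DMSO only wells and 100% = clavulanate high control wells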
* marks the source's active call; other numbers are inactive results; ? = inconclusive; / = no result given.

SMILES	HTR2A ag	TLR4-MyD88 BLA	Rtt109 HAT inh	LANA-H2A inh	NOD2 RIPK2 PPI	TLR9-MyD88 inh	NOD2-RIPK2 conf	BLA counter
Cc1onc(-c2ccccc2)c1C(=O)N1CCN(Cc2ccccc2)CC1	-0.3	/	-5.9	3.4	-10.3	-11.8	/	/
O=C(Nc1ccc(S(=O)(=O)N2CCCCC2)cc1)C1CC(=O)N(c2ccccc2)C1 (stereo unspecified)	6.1	/	2.9	2.9	-6.3	-2.1	/	/
CCCCn1c(N)c(Sc2ccc(Cl)cc2)c(=O)[nH]c1=O	2.3	-2.0	-18.0	-1.4	-0.7	5.5	/	/
O=c1c(O)c(-c2cccs2)oc2ccc(Cl)cc12	-9.9	14.0	-5.9	1.5	44.5*	21.0*	45.4*	51.6*
CC(C)(C)SC(=O)C[C@@H]1NS(=O)(=O)OC2CCCCC21 (stereo partly specified)	-1.9	/	-2.2	-2.9	2.9	5.8	/	/
CN(C)CCC(=O)N1C/C(=C/c2ccccc2)C(=O)/C(=C\c2ccccc2)C1	-6.3	/	-1.2	/	61.2*	3.4	54.9*	-1.0
CC(C)(C)NC(=O)C(c1ccc(C#N)cc1)n1c(=O)c(-c2cc3ccccc3[nH]2)nc2ccccc21 (stereo unspecified)	1.2	/	/	/	53.7*	/	51.2*	69.7*
O=C(c1ccccc1)N1CCN(S(=O)(=O)c2ccccc2)CC1	-6.5	/	-10.0	-1.4	30.6*	-8.6	-7.2	-3.0
Cc1[nH]n(-c2ccccc2)c(=O)c1C=Nc1cccc2cccnc12	-9.5	12.0	4.4	4.1	31.5*	19.3	34.5*	31.5*
Cc1ccc(S(=O)(=O)c2ccc([N+](=O)[O-])cn2)cc1	-10.6	/	-7.9	0.3	70.5*	-4.6	54.1*	-3.1
COC1OC(c2ccccc2)=C(c2ccc(C(N)=O)cc2)c2ccc(F)cc21 (stereo unspecified)	1.2	/	/	/	-0.9	/	/	/
CCOC(=O)C(CC)c1cc2n(c(=O)c1C#N)CCC21OCCO1 (stereo unspecified)	-4.6	/	/	/	0.7	/	/	/
CCOC(=O)C1(C)CCN1C(=O)/C=C/c1ccccc1 (stereo unspecified)	-0.7	/	/	/	20.9*	/	1.6	-1.5
COc1cccc(CNC(=O)[C@@H]2CCCN2C(=O)[C@@H]2CCCN2C(=O)c2cccs2)c1	8.0	/	/	/	-4.4	/	/	/
O=C(c1ccco1)N1CCN(C2CN(C3CCCCC3)S(=O)(=O)C2)CC1 (stereo unspecified)	-1.9	/	/	/	4.1	/	/	/
CC(C)C[C@H]1CN(CCCC[C@H]2CNC(=O)C(=O)N2CC2CCCCC2)C(=O)C(=O)N1CCc1ccccc1	-0.7	/	/	/	-1.4	/	/	/
CC(=O)Nc1ccc(NC(=O)c2cc(-c3ccc(F)cc3C)n[nH]2)cc1	-10.0	/	/	/	28.3*	/	-21.1	-7.5
Cc1ccc2nc(SCC(=O)Nc3ccc(F)c([N+](=O)[O-])c3)[nH]c2c1	-1.7	-2.2	2.0	-1.4	0.1	-7.0	/	/
CC1(C(=O)Nc2cnc3ccccc3c2)CCN1C(=O)CC(c1ccccc1)c1ccccc1 (stereo unspecified)	-1.6	/	/	/	8.8	/	/	/
Cc1c(C(=O)OCC(=O)c2ccc3c(c2)OCCO3)oc2ccccc12	-2.0	-0.2	-8.3	-1.4	25.8*	-0.1	-3.3	-2.7
CC(C)Oc1ccc(CNC(=O)Cn2ccc3cc(S(=O)(=O)N4CCCC4)ccc32)cc1	-1.3	/	-17.1	2.1	26.6*	2.5	-3.8	-0.6
Cc1cccc(NC(=O)c2cccc(S(=O)(=O)N(C)C3CCCCC3)c2)n1	4.8	/	/	/	21.0*	-4.8	0.8	-1.9
CCOCC(=O)Nc1ccc([N+](=O)[O-])cc1OC	7.9	15.5	6.7	2.3	-8.4	-10.0	/	/
COCC(=O)O[C@]1(CCN(C)CCCc2nc3ccccc3[nH]2)CCc2cc(F)ccc2[C@@H]1C(C)C	-3.1	/	?	0.2	24.8*	-10.3	20.3	-3.2
COc1cccc(OC)c1C(=O)NC(=S)Nc1ccc2oc(-c3ccncc3)nc2c1	0.7	-1.7	-0.1	5.4	63.9*	-21.0	-10.2	-1.9
SMILES	HTR2A ag	TLR4-MyD88 BLA	Rtt109 HAT inh	LANA-H2A inh	NOD2 RIPK2 PPI	TLR9-MyD88 inh	NOD2-RIPK2 conf	BLA counter
Cc1ccc(S(=O)(=O)N2CCCCC2)cc1NC(=O)Cn1ncc(Cl)c(Cl)c1=O	-6.2	/	2.0	-4.4	43.7*	19.9	45.4*	12.4*
CC(C)(C)NC(=O)C(c1cccc2ccccc12)n1c(=O)c(-c2cc3ccccc3[nH]2)nc2ccccc21 (stereo unspecified)	-2.7	/	/	/	39.6*	/	33.6*	61.5*
CC(C)(C)NC(=O)C(c1ccc(C(F)(F)F)cc1)n1c(=O)c(-c2cc3ccccc3[nH]2)nc2ccccc21 (stereo unspecified)	9.7	/	/	/	45.4*	/	41.4*	66.0*
O=C(CSc1ccc([N+](=O)[O-])cc1)Nc1cccc(S(=O)(=O)N2CCOCC2)c1	-7.5	/	9.2	2.0	40.8*	10.9	-0.3	-1.4
COc1ccc(O)c(/C=N/NC(=S)NCCc2ccccc2)c1	1.3	/	/	-4.9	25.9*	15.6	28.6*	23.4*
C=CCn1nc(C(=O)N2CCOCC2)cc1-c1sc(NC(=O)c2ccccc2)nc1C	1.7	/	/	/	-13.8	-5.8	/	/
COc1ccccc1CNC(=O)COC(=O)c1n[nH]c2ccccc12	4.9	-9.3	10.3	1.8	-1.3	6.4	/	/
CC(C)(C)OC(=O)n1cccc1/C=C1\c2ccccc2C(=O)N1c1ccccc1	6.6	/	-6.2	/	40.7*	-2.4	5.8	5.4
CC(C)(C)NC(=O)C(c1ccncc1)n1c(=O)c(-c2ccccc2)nc2ccccc21 (stereo unspecified)	5.1	/	/	/	-4.7	/	/	/
COc1ccccc1N(C)S(=O)(=O)c1ccc(C(=O)NCC(c2ccco2)N2CCCCC2)cc1 (stereo unspecified)	-15.5	/	12.8	/	-12.2	3.6	/	/
CC(C)C[C@@H](CN1CCC[C@H]1CN1C(=O)C(=O)NC[C@@H]1Cc1ccc(O)cc1)N1C[C@H](Cc2ccc(O)cc2)N(CC2CCCCCC2)C(=O)C1=O	-1.7	/	/	/	-3.1	/	/	/
Cc1ccc(O)c(C2=Nc3ccccc3N=C(c3ccco3)C2)c1	-0.5	-4.1	-10.2	-4.4	23.2*	12.1	8.5	46.3*
COCC(=O)N1C[C@H](C)[C@H](OC)CN(C)C(=O)c2cc(NC(=O)Nc3cccc(F)c3)ccc2OC[C@@H]1C	-0.2	/	/	/	-2.8	/	/	/
CCOC(=O)c1cccc(C2=CC(=O)CC(C)(C)C2)c1	-1.7	/	-4.3	5.3	4.9	0.7	/	/
